According to PubChem BioAssay AID504333 (National Center for Advancing Translational Sciences (NCATS), 2011):
In all, about 360,000 compounds went through this assay and about 16,000 (4.4%) were called active. Entries that show only a call come without a potency. Another 9% or so got no clear call; they are omitted. Calls come from the whole dose curve; as a rule, active = well fitted inhibition curve with a large enough effect; inconclusive = small, poorly fitted or top-dose-only effect; inactive = no such curve, though single readings can be large or run the other way. This excerpt belongs to a sample that is enriched for actives.

target: Bromodomain adjacent to zinc finger domain protein 2B (Homo sapiens) (UniProt Q9UIF8); test: qHTS Assay for Inhibitors of BAZ2B; settings: AlphaScreen BAZ2B-H3K14Ac peptide displacement; series mostly up to 114 µM; note: nearly all actives have a fitted effect of over 60% in size
Procedure, shortened: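 BAZ2B (50 nM) with biotin-H3(5-23)K14Ac peptide (50 nM) in PBS pH 7.4, 0.01% Tween-20, preformed 30 min, then compound 30 min at room temperature; top concentration 110uM. AlphaScreen streptavidin donor/nickel chelate acceptor beads (10 ug/mL final), 20 min dark, signal read.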
Potency is the fitted concentration of half-maximal effect.

Sequence of Bromodomain adjacent to zinc finger domain protein 2B (Homo sapiens) (Q9UIF8 whole entry, looked up, the tested form may be a part): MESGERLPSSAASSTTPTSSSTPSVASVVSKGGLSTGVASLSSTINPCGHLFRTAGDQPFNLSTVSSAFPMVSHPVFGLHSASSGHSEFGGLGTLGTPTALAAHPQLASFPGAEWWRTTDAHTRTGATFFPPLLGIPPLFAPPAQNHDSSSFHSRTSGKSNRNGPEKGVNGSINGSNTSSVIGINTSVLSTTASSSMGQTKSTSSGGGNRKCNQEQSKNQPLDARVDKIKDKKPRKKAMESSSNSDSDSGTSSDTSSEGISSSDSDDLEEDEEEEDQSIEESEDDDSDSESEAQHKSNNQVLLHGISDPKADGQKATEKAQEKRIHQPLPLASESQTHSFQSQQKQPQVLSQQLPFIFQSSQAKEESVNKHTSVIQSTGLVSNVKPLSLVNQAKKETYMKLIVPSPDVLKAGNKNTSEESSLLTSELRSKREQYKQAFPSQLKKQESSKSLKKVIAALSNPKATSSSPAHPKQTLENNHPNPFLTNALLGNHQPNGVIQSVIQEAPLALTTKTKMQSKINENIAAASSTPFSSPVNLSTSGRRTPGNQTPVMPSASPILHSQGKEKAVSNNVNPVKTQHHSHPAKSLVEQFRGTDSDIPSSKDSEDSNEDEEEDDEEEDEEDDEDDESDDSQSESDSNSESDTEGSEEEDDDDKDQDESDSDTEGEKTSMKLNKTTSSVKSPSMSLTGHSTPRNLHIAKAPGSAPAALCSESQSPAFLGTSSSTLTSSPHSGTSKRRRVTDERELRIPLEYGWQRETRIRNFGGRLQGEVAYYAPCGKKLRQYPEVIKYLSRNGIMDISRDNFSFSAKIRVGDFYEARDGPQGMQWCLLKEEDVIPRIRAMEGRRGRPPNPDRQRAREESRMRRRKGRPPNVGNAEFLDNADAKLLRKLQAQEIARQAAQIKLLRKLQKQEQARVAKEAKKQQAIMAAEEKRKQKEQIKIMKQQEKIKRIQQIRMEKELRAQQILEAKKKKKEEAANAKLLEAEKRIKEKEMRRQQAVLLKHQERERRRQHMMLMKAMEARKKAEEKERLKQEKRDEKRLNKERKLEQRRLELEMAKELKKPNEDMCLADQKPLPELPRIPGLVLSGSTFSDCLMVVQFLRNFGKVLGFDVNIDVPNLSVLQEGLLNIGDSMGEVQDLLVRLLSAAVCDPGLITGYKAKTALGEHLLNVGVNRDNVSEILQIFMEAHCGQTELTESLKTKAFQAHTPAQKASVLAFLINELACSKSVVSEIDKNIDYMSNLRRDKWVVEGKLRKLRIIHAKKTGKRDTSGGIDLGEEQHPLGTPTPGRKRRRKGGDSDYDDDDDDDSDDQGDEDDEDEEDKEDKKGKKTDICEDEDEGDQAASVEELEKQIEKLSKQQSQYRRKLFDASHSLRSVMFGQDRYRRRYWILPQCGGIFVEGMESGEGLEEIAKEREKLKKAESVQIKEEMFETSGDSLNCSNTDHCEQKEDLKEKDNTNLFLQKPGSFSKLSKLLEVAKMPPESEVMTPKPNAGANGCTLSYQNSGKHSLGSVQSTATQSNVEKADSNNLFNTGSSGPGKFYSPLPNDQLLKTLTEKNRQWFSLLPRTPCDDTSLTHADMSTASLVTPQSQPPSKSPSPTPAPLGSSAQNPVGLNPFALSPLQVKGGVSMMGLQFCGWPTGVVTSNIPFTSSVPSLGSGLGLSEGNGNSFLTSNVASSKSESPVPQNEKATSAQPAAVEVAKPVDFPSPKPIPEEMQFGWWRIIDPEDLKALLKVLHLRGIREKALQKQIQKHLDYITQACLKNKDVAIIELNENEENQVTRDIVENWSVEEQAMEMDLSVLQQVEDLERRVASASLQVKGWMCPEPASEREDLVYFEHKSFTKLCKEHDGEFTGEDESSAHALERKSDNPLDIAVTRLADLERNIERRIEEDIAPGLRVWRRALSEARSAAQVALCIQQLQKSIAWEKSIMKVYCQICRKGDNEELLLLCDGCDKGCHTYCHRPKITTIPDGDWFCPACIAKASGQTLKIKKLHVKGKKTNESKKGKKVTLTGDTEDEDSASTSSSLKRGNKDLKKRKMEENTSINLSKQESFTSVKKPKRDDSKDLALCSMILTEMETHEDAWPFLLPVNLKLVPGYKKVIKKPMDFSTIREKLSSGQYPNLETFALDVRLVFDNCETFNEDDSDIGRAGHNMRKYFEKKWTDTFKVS

SMILES | Potency
CCc1ccc(S(=O)(=O)Nc2cc3c(C(=O)OCc4ccccc4)c(C)oc3c3ccccc23)cc1 | inactive
O=C(CCc1ccccc1)NCCc1cccs1 | inactive
Cc1cc(C)c2oc(-c3cccc(NC(=O)c4cccc(F)c4)c3C)nc2c1 | inactive
Cc1cc(-c2ccc(C)c(S(=O)(=O)Nc3ccc(S(N)(=O)=O)cc3)c2)on1 | inactive
COc1ccc(-c2cc(C(=O)NC(Cc3c[nH]c4ccccc34)C(=O)O)c(C)o2)cc1OC (stereo unspecified) | 50.1 µM (active)
CCOCCCNCc1cc(Br)ccc1OCC | inactive
CC1Cc2ccccc2N1CC(=O)Nc1ccc(S(N)(=O)=O)cc1 (stereo unspecified) | 79.4 µM (active)
O=C(C1CCN(Cc2ccc(Cl)cc2)CC1)N1CCN(Cc2ccc3c(c2)OCO3)CC1 | 50.1 µM (active)
COCCn1c(C)cc(C(=O)COC(=O)CNC(=O)c2ccco2)c1C | inactive
COc1ccc(OC)c(CCNC(=O)c2nn(C)c3c2CS(=O)(=O)c2ccccc2-3)c1 | inactive
CCOc1ccc(NC(=O)CCC(=O)N2CC(C)Oc3ccc(C)cc32)cc1 (stereo unspecified) | inactive
Cc1ccc(C)c(Cn2c(C)c(CNCc3ccc(F)cc3)c(C(=O)O)c2C)c1 | inactive
O=C(c1ccco1)N1CCN=C1SCc1cccc(Cl)c1 | inactive
COc1ccc(N(Cc2ccc(N(C)C)cc2)C(=O)c2ccc(S(C)(=O)=O)cc2)cc1 | 39.8 µM (active)
CCN(CC)c1ccc(NC(=O)CN2C(=O)NC3(CCc4ccccc43)C2=O)cc1 (stereo unspecified) | inactive
CC1CC(=O)Nc2ccccc2N1S(=O)(=O)c1cccs1 (stereo unspecified) | inactive
CCOc1ccc(C(=O)N2CCN(CCc3ccccn3)CC2)cc1 | inactive
Cc1ccc(-c2ccnc3[nH]n(-c4ccccc4)c(=O)c23)cc1 | inactive
Cc1cccn2c(=O)c(C(=O)NC(C)c3ccccc3)cnc12 (stereo unspecified) | inactive
CCCNC(=O)c1ccc(Cn2c(SCC(N)=O)nc3ccccc3c2=O)cc1 | inactive
O=C(Nc1nnc(C2CC2)s1)c1cc(Cl)sc1Cl | inactive
Cc1cc2nc(C)n(CCCNC(=O)Nc3ccccc3)c2cc1C | inactive

SMILES | Potency
Cc1ccc(Oc2c(C(F)(F)F)oc3c(CN4CCCCC4)c(O)ccc3c2=O)cc1 | inactive
N#Cc1ccc(CSc2nnc(-c3ccccn3)n2-c2ccc(Cl)cc2)cc1 | 50.1 µM (active)
Cc1nn(Cc2ccccc2)c(C)c1C(=O)NCCN1C(=O)S/C(=C\c2ccc(F)cc2)C1=O | inactive
CCCCOc1ccc(CN2C(=O)C(=O)c3cc(Br)cc(C)c32)cc1OC | 6.31 µM (active)
Clc1ccc(CSc2nncn3c2cc2occc23)cc1 | 44.7 µM (active)
COc1ccccc1-c1nnc(C2CCN(C(=O)c3ccc(Cl)cc3)CC2)o1 | inactive
COc1ccc(NC(=S)NCCN2CCC(C)CC2)cc1 | inactive
CC(C)Cn1c(C2CC(=O)N(c3ccccc3Cl)C2)nc2ccccc21 (stereo unspecified) | inactive
CCOC(=O)c1cccc(NC(=O)c2cc(S(=O)(=O)N3CCCC(C)C3)cn2C)c1 (stereo unspecified) | inactive
Cc1ccc2c(=O)c(C(=O)c3cccc(Cl)c3)cn(CC(=O)NCc3ccccc3)c2n1 | inactive
Cc1ccc(Nc2nc(-c3sc(NC(=O)c4ccccc4)nc3C)cs2)cc1 | 50.1 µM (active)
Cc1c(-c2cccc(NC(=O)C(C)(C)C)c2)nc2ncccn12 | inactive
CCCN(CCC)S(=O)(=O)c1ccc(C(=O)Nc2sc3c(c2C(=O)OC)CCN(CC)C3)cc1 | inactive
CCOCCCNC(=O)c1c(NC(=O)Cc2coc3ccc(C)cc23)sc2c1CCC2 | inactive
O=C(CCS(=O)(=O)c1ccccc1)N(Cc1cccnc1)c1nc2c(F)cccc2s1 | inactive
COc1ccc(-c2cn3c(n2)sc2cc(C(=O)Nc4ccccc4F)ccc23)cc1 | inactive
CCOC(=O)c1c(C)n(S(=O)(=O)c2ccc(C)cc2C)c2ccc(NS(=O)(=O)c3ccc(C)cc3C)cc12 | inactive
COc1ccc(-c2nc3ccc(C(=O)NCc4ccc(C)cc4)cc3nc2-c2ccc(OC)cc2)cc1 | inactive
COc1cccc(N2C(=O)C3CCCN3C2c2ccc(F)cc2)c1 (stereo unspecified) | inactive
Cc1ccccc1CNC(=O)C(=O)NCC(c1cccs1)S(=O)(=O)c1cccs1 (stereo unspecified) | inactive
O=c1nc2s/c(=C\c3ccco3)c(=O)n2nc1Cc1ccccc1 | 50.1 µM (active)
CC(NC(=O)c1cc2c(=O)n3ccccc3nc2n(C(C)C)c1=N)c1ccccc1 (stereo unspecified) | inactive

SMILES | Potency
CC(=O)Nc1cccc(NC(=O)CSc2cn(CC(=O)N3CCCC3)c3ccccc23)c1 | inactive
COc1ccccc1CN1CCC(CNC(=O)c2cnn(-c3cccc(Cl)c3)c2C2CCN(C(=O)OC(C)(C)C)CC2)CC1 | inactive
Cc1cccc(C)c1-n1c(C)cc(/C=C2\C(=O)NN(c3ccccc3)C2=O)c1C | 14.1 µM (active)
COc1ccc2c(C)c(CCC(=O)NCc3ccc(OC)c(OC)c3)c(=O)oc2c1 | inactive
CCOc1ccc(CNCc2c(C(=O)O)c(C)n(Cc3cccc(OC)c3)c2C)cc1OC | inactive
O=C1CSC2(C(=O)N(Cc3ccccc3)c3ccccc32)N1c1cccc(F)c1 (stereo unspecified) | inactive
CCN1CCN(Cc2c(O)ccc3oc(C)c(C(=O)Nc4ccc(C)cc4C)c23)CC1 | inactive
CCOc1ccc(S(=O)(=O)N2CCCCCC2)c2ccccc12 | inactive
COc1cccc(OCCCN2CCCCCC2)c1 | 56.2 µM (active)
CCC(C)NC(=O)CSC1=Nc2ccccc2C2=NC(CCC(=O)NCc3ccco3)C(=O)N12 (stereo unspecified) | inactive
Cc1cc(C)cc(NC(=S)NCc2ccc(F)cc2)c1 | inactive
CCN(CC)S(=O)(=O)c1ccc2c(c1)nc(CN(C)C(=O)Nc1ccc(Cl)cc1)n2C | inactive
COc1ccc(OC)c(-c2csc(NC(=O)COC(=O)C3CC3)n2)c1 | inactive
CCOc1ccc2nc(N3CCCC(C(=O)Nc4cc(C)ccc4C)C3)sc2c1 (stereo unspecified) | inactive
O=C(CSCc1cnn(-c2ccccc2)c1-n1cccc1)NCc1ccccc1Br | inactive
O=C1CN(C(=O)Nc2ccccc2C(F)(F)F)C(c2ccccc2)c2c(sc3c2CCCC3)N1 (stereo unspecified) | inactive
CCCOc1ccccc1C1CC(=O)Nc2cc3c(cc21)OCO3 (stereo unspecified) | 28.2 µM (active)
O=C(CSCc1ccc(Cl)cc1)N1CCN(Cc2ccc3c(c2)OCO3)CC1 | inactive
O=C(N/N=C/c1ccccc1O)C1CCCC1 | inactive
COc1ccc(C)cc1-n1c(-c2ccc(C)cc2)cc2c1CC(C)(C)CC2=O | inactive
Cc1ccc(S(=O)(=O)NCc2nc3nc(C)cc(C)n3n2)cc1 | inactive
COc1ccc(OCc2ccc(-c3nc(C#N)c(N4CCN(c5ccccc5)CC4)o3)o2)cc1 | inactive
